BLM inh: Bloom syndrome helicase (human) inhibition | P54132 | recombinant BLM DNA unwinding, fluorescence dequenching | Potency, µM (doses to about 56.1 µM), most hits filed as inhibitors | 350,000 compounds, 0.2% hits | AID 2528; note: nearly all actives have a fitted effect of over 35% in size
JMJD2E inh: JMJD2E (human) inhibition; JMJD2E catalytic domain, FDH-coupled NADH fluorescence (FDH is formaldehyde dehydrogenase); Potency, µM (highest dose often 57.1 µM), hits mostly inhibitors; 230,000 compounds, 1.6% hits; B2RXH2; active = well fitted inhibition curve with a large enough effect, not every such curve was filed as active; inconclusive = small, poorly fitted or top-dose-only effect, or another doubt; inactive = no such curve, though single readings can be large or run the other way; note: nearly all actives have a fitted effect of over 50% in size
L3MBTL1 block: inhibitors of human L3MBTL1. Q9Y468. AlphaScreen L3MBTL1–H3K9me1 peptide binding. Potency, µM (highest dose often 57.1 µM), most hits filed as inhibitors. 230,000 compounds, 0.66% hits; note: nearly all actives have a fitted effect of over 60% in size
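AlphaScreen proximity signal between nickel-chelate acceptor and streptavidin donor beads (final 10 ug/mL) reports binding of 50 nM L3MBTL1 to 75 nM biotin-H3 K9me1 peptide; complex incubated with compounds 30 min at room temperature; cefsulodin titration as control.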
RGS12 GoLoco inh: blocks human Gai1 binding to RGS12 GoLoco peptide, red readout; Gai1:RGS12 GoLoco peptide FP, rhodamine, 10 min; Potency, µM (highest dose often 61.6 µM), hits mostly inhibitors; 230,000 compounds, 0.44% hits; AID 880; P63096; active = well fitted inhibition curve with a large enough effect, not every such curve was filed as active; inactive = no such curve, though single readings can be large or run the other way; note: nearly all actives have a fitted effect of over 30% in size
APE1 inh-1: inhibitors of human APE1 endonuclease | recombinant APE1, TAMRA/BHQ-2 abasic DNA cleavage fluorescence | Potency, µM (titrated, usually from 65.8 µM), most hits filed as inhibitors | P27695 | 350,000 compounds, 0.35% hits; note: nearly all actives have a fitted effect of over 55% in size
Target sequence (P27695 whole entry, looked up): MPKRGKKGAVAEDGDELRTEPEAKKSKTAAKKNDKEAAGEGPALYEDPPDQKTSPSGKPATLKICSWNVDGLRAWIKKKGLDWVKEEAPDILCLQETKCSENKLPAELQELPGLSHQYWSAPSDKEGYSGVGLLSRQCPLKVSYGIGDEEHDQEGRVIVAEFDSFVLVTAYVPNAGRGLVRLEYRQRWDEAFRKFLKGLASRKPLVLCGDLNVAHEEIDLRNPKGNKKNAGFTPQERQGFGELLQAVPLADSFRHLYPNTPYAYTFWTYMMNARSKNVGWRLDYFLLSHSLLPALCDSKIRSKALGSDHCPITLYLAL
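Step 1: APE1 (0.75 nM) with compound, 15 min RT. Step 2: add 50 nM fluorophore/quencher THF duplex. Step 3: three fluorescence reads 60 s apart (525/598 nm); read 3 minus read 1 = reaction progress.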
RECQ1 helicase: RECQ1 (human) helicase inhibition | Potency, µM (doses to about 57.3 µM), usual class: inhibitors | RECQ1 DNA unwinding, red fluorescence kinetic read | 240,000 compounds, 0.54% hits | P46063; note: nearly all actives have a fitted effect of over 30% in size
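RECQ1T1 50 nM; forked duplex (20 bp + 30-nt ss tails) 200 nM, ATP 2 mM final; pH 8.0, 2 mM MgCl2, 2.5 ug/ml poly(dI-dC); 15 min compound preincubation; discontinuous kinetic read over 2 h at RT.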
APE1 dye cs: DNA dye displacement counter-screen activity | shares compounds with APE1 inh-1 | DNA fluorescent dye displacement counterscreen, fluorescence | Potency, µM (top dose mostly 28.5 µM), hits mostly inhibitors | 480 compounds, 7% hits | AID 2564;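 note: loss of thiazole orange fluorescence as the dye is displaced from duplex DNA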
Endo IV inh: counter-screen for APE1 inhibitors: inhibitors of E. coli endonuclease IV. E. coli Endo IV, fluorogenic AP-site DNA cleavage. 560 compounds, 4% hits. Potency, µM (series often up to 27.1 µM), hits mostly inhibitors. AID 2565. shares compounds with APE1 inh-1
APE1 inh-2: confirmation of inhibitors of human APE1 endonuclease. shares compounds with APE1 inh-1. purified APE1, fluorogenic abasic-site DNA cleavage. Potency, µM (top dose mostly 57.1 µM), most hits filed as inhibitors. 750 compounds, 44% hits. AID 2572; note: nearly all actives have a fitted effect of over 30% in size
APE1 FP: compounds that displace a DNA probe from human APE1; AID 2573; APE1 binding to TAMRA-labelled double-stranded DNA, fluorescence polarization displacement; shares compounds with APE1 inh-1; 480 compounds, 7% hits; Potency, µM (series often up to 28.5 µM), most hits filed as inhibitors
Large screens that a line does not name were inactive (follow-up assays come after a bar, where shown). This is one part of a sample in which hits are shown more often than they occur. Unless noted, calls come from the whole dose curve; as a rule, active = well fitted curve in the direction sought with a large enough effect; inconclusive = small, poorly fitted or top-dose-only effect, or another doubt; inactive = no such curve, though single readings can be large; an effect the other way counts as inactive or inconclusive.

Cc1nn(CC(=O)N/N=C/c2cccs2)c(C)c1[N+](=O)[O-]	none
O=C(O)c1ccc(-n2cccc2/C=C2/NC(=O)N(c3cccc(Cl)c3)C2=O)cc1	APE1 inh-1 2.8µM, RECQ1 helicase 22µM (no result: L3MBTL1 block) | APE1 dye cs inconclusive | Endo IV inh inactive | APE1 inh-2 13µM | APE1 FP 11µM
COc1cccc(/C=N/NC(=O)c2cc3c(OC)ccc(OC)c3[nH]2)c1O	none (no result: JMJD2E inh, L3MBTL1 block, RGS12 GoLoco inh, RECQ1 helicase)
CCCNC(=O)C1CCC(Cn2c(=O)c3sccc3n(CC(=O)NCc3ccccc3)c2=O)CC1 (stereo not drawn)	none (no result: JMJD2E inh, L3MBTL1 block, RGS12 GoLoco inh, APE1 inh-1, RECQ1 helicase)
Cc1cc(NC(=O)CSc2ncnc3sccc23)no1	none
O=c1c(-c2c(O)cc(O)c3c(=O)cc(-c4ccc(O)cc4)oc23)c(-c2ccc(O)cc2)oc2cc(O)cc(O)c12	BLM inh 13µM, JMJD2E inh inconclusive, APE1 inh-1 0.79µM, RECQ1 helicase 13µM (no result: L3MBTL1 block) | APE1 dye cs 14µM | Endo IV inh inconclusive | APE1 inh-2 2µM | APE1 FP inactive
Cc1cc(C(=O)O)ccc1-c1ccc(/C=C2\NC(=O)N(Cc3ccc(F)cc3)C2=O)o1	JMJD2E inh inconclusive, APE1 inh-1 13µM (no result: L3MBTL1 block) | APE1 dye cs inconclusive | Endo IV inh inactive | APE1 inh-2 40µM | APE1 FP inactive
CN1C(=O)S/C(=C/c2cccn2-c2cccc(C(=O)O)c2)C1=O	L3MBTL1 block inconclusive, APE1 inh-1 inconclusive | APE1 dye cs inconclusive | Endo IV inh inactive | APE1 inh-2 inconclusive | APE1 FP inconclusive
COc1cccc(/C=N/Nc2ccc(S(=O)(=O)O)cc2)c1O	JMJD2E inh inconclusive, APE1 inh-1 25µM | APE1 dye cs inconclusive | Endo IV inh inactive | APE1 inh-2 inconclusive | APE1 FP inactive
O=C(O)c1cccc(-n2cccc2/C=C2\NC(=O)N(Cc3ccc(F)cc3)C2=O)c1	L3MBTL1 block inconclusive, APE1 inh-1 10µM | APE1 dye cs inactive | Endo IV inh inactive | APE1 inh-2 10µM | APE1 FP inconclusive
c1ccc(-c2ccccn2)nc1	JMJD2E inh inconclusive
COc1ccc(-c2nc(CSc3nnc(C)n4c3cc3occc34)c(C)o2)cc1OC	none (no result: JMJD2E inh, L3MBTL1 block, RGS12 GoLoco inh, APE1 inh-1, RECQ1 helicase)
O=C(OC1Cc2c(O)cc(O)cc2OC1c1cc(O)c(O)c(O)c1-c1c(C2Oc3cc(O)cc(O)c3CC2OC(=O)c2cc(O)c(O)c(O)c2)cc(O)c(O)c1O)c1cc(O)c(O)c(O)c1 (stereo not drawn)	BLM inh 7.9µM, JMJD2E inh 11µM, APE1 inh-1 0.13µM, RECQ1 helicase 4.5µM (no result: L3MBTL1 block) | Endo IV inh 28µM | APE1 inh-2 0.32µM
Cc1c(C(=O)NCc2ccccc2)sc2nc3n(c(=O)c12)CCCCC3	none (no result: JMJD2E inh, L3MBTL1 block, RGS12 GoLoco inh, APE1 inh-1, RECQ1 helicase)
Cc1ccc2nc(NC(=O)CCCC(=O)O)sc2c1	APE1 inh-1 inconclusive | APE1 dye cs inactive | Endo IV inh inactive | APE1 inh-2 inconclusive | APE1 FP inactive
O=C(O)c1ccc(-n2cccc2/C=C2/NC(=O)N(c3ccccc3)C2=O)cc1	APE1 inh-1 2.5µM, RECQ1 helicase 25µM (no result: L3MBTL1 block) | APE1 dye cs inactive | Endo IV inh inactive | APE1 inh-2 4µM | APE1 FP 13µM
COC(=O)C/C=C1\c2ccc3c(c2[C@@H](OC)[C@@H]1C)OCO3	none (no result: L3MBTL1 block)
Cc1ccc2nc(NC(=O)CCCc3nc4ccccc4s3)sc2c1	none (no result: L3MBTL1 block)

Screens (PubChem)
